The text below walks through data of PubChem BioAssay (NCI).

About 83,000 compounds went through this panel and 20% of them were active in at least one assay; those are over-represented in the sample as a whole.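 Plates (96-well) were seeded with cells, treated with compound at one concentration, and incubated for 48 hours before percent growth was determined.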 Unmarked numbers belong to inactive results. Activity calls are given as the source filed them. Rule for the calls: active = growth percent below 10; inactive = the rest.

Some test systems named below: NCI-H23 lung; NCI-H226 lung; NCI-H322M lung; HOP-62 NSCLC; NCI-H460 lung; NCI-H522 lung; A549/ATCC NSCLC; 786-0 renal; COLO 205 colon; DU-145 prostate; K-562 leukemia; MALME-3M melanoma; MDA-MB-231 breast; RXF 393 renal; SF-268 CNS; SF-295 CNS; SF-539 CNS; UACC-257 melanoma; M14 melanoma.
What all share (experiment): NCI-60 one-dose screen, 48 h (100 = growth as untreated, 0 = no growth, -100 = all killed)
Conditions in all cases: 10 µM unless noted

Regarding `NS(=O)(=O)c1ccc(CCn2c(SCC(=O)N/N=C/c3cccnc3)nc3ccccc3c2=O)cc1`, the growth is 93.3% in the assay on NCI-H23 lung; 83% in the assay with NCI-H226 lung; 101% with NCI-H322M lung; 83.3% in the assay on HOP-62 NSCLC; 90.5% with NCI-H460 lung; 68.5% in the assay on NCI-H522 lung. The growth with A549/ATCC NSCLC is 97.3%; in the assay on 786-0 renal, 92.4%; with COLO 205 colon, 97.3%; in the assay on DU-145 prostate, 98.9%; with K-562 leukemia, 61%; with MALME-3M melanoma, 81.7%. Besides, the growth in the assay on MDA-MB-231 breast was 98.5%; with RXF 393 renal, 93.4%; in the assay with SF-268 CNS, 89.7%; with SF-295 CNS it was 85.7%; in the assay with SF-539 CNS, 104%; in the assay with UACC-257 melanoma, 107%. Besides, the growth in the assay on M14 melanoma is 94.7%.
With `O=C(Nc1cccc(C2=NCCN2)c1)c1ccc(N=Nc2ccc(C(=O)Nc3cccc(C4=NCCN4)c3)cc2)cc1`, the growth in the assay with NCI-H23 lung is 44.3%; with NCI-H226 lung, 81.5%; in the assay on NCI-H322M lung it was 64.7%; in the assay with HOP-62 NSCLC it was 42.3%; in the assay on NCI-H460 lung, 41.9%; in the assay on NCI-H522 lung it was 36.2%. In addition, the growth was 33.9% in the assay with A549/ATCC NSCLC; 69.2% in the assay on 786-0 renal; 64.5% in the assay on COLO 205 colon; 59.1% in the assay on DU-145 prostate; 51.8% in the assay on K-562 leukemia; 29.7% in the assay with MALME-3M melanoma. Moreover, the growth in the assay on MDA-MB-231 breast was 73.1%; in the assay with RXF 393 renal it was 105%; with SF-268 CNS, 54.2%; in the assay on SF-295 CNS, 82.4%; in the assay with SF-539 CNS, 74%; in the assay on UACC-257 melanoma, 55.4%. The growth in the assay on M14 melanoma is 64.9%.
As for `C#CCO[C@H]1CC[C@H](OCC#C)[C@@H]2[C@H]1[C@H]1C[C@@H]3[C@@]4(C)CCC[C@@](C)(C(=O)OC)[C@@H]4CC[C@@]23C=C1C(C)C`, the growth in the assay on NCI-H23 lung is 64.3%; with NCI-H226 lung, 81.7%; in the assay on NCI-H322M lung it was 88.5%; in the assay on HOP-62 NSCLC, 77.5%; in the assay on NCI-H460 lung, 104%; in the assay with NCI-H522 lung, -66.5% (active). For the same compound, the growth with A549/ATCC NSCLC was 57.1%; with 786-0 renal, -23.5% (active); with COLO 205 colon, 83.5%; in the assay with DU-145 prostate, 94.3%; in the assay with K-562 leukemia it was 79.7%; in the assay on MALME-3M melanoma, -41.7% (active). The growth was 65% in the assay on MDA-MB-231 breast; 94.9% with RXF 393 renal; 81.1% in the assay with SF-268 CNS; 92.7% with SF-295 CNS; 70.9% with SF-539 CNS; 56% in the assay with UACC-257 melanoma. The growth with M14 melanoma is 93.8%.
For the compound `Nc1cc(C(=O)O)cc(C(=O)O)c1`, the growth was 108% in the assay with NCI-H23 lung; 108% in the assay on NCI-H226 lung; 102% in the assay on NCI-H322M lung; 98.1% in the assay with HOP-62 NSCLC; 112% with NCI-H460 lung; 91% with NCI-H522 lung. In addition, the growth with A549/ATCC NSCLC was 108%; with 786-0 renal, 96.8%; with COLO 205 colon, 99%; in the assay with DU-145 prostate it was 145%; in the assay on K-562 leukemia, 96.6%; with MALME-3M melanoma it was 92.8%. The growth was 102% with MDA-MB-231 breast; 128% with RXF 393 renal; 115% in the assay on SF-268 CNS; 113% in the assay on SF-295 CNS; 103% in the assay on SF-539 CNS; 110% in the assay with UACC-257 melanoma. Further, in the assay with M14 melanoma, the growth is 98.9%.
In the case of `S=C(Nc1ccc(Cl)cc1)Nc1ccc(Cl)cc1` (tested in a mixture with another compound), the growth with NCI-H23 lung was 1.65% (active); in the assay with NCI-H226 lung, 16.4%; in the assay on NCI-H322M lung it was 4.59% (active); in the assay on HOP-62 NSCLC it was 6.8% (active); in the assay on NCI-H460 lung, -17.4% (active); in the assay on NCI-H522 lung it was -27.9% (active). The growth was 1.68% (active) in the assay with A549/ATCC NSCLC; 22.1% with 786-0 renal; -95.7% (active) in the assay with COLO 205 colon; 22.2% in the assay on DU-145 prostate; 12.1% with K-562 leukemia; -7.85% (active) in the assay on MALME-3M melanoma. Further, the growth in the assay on MDA-MB-231 breast was -58.7% (active); in the assay on RXF 393 renal it was 9.51% (active); in the assay with SF-268 CNS, 23%; with SF-295 CNS it was -6.55% (active); in the assay with SF-539 CNS, 19.1%; with UACC-257 melanoma, -14.7% (active). In the assay with M14 melanoma, the growth is 19%.
For `COc1cc(/C=C2\CN(C(=O)OC(C)(C)C)C/C(=C\c3ccc(O)c(OC)c3)C2=O)ccc1O`, the growth in the assay on NCI-H23 lung is 97.8%; in the assay with NCI-H226 lung, 94.6%; in the assay on NCI-H322M lung it was 100%; with HOP-62 NSCLC, 98%; with NCI-H460 lung, 91.7%; in the assay with NCI-H522 lung, 64.5%. The growth was 73.2% with A549/ATCC NSCLC; 93.3% with 786-0 renal; 110% with COLO 205 colon; 101% in the assay on DU-145 prostate; 80.1% in the assay with K-562 leukemia; 97.5% in the assay with MALME-3M melanoma. Also, the growth was 86.1% in the assay on MDA-MB-231 breast; 102% with RXF 393 renal; 89.5% with SF-268 CNS; 101% in the assay with SF-295 CNS; 106% in the assay with SF-539 CNS; 73.6% in the assay with UACC-257 melanoma. The growth in the assay on M14 melanoma was 93.9%.
In the case of `CC(C)(C)[Si](C)(C)OC1[C@@H](O[Si](C)(C)C(C)(C)C)[C@@H](CNC(=O)NC(=O)NC(=O)CI)O[C@H]1n1cnc2c(NC(=O)Nc3ccccc3)ncnc21` (some centres not stated), the growth in the assay on NCI-H23 lung is -51.8% (active); with NCI-H226 lung it was 108%; in the assay on NCI-H322M lung it was 111%; with HOP-62 NSCLC it was 2.91% (active); with NCI-H460 lung, 78.8%; in the assay with NCI-H522 lung, -80.4% (active). For the same compound, the growth in the assay with A549/ATCC NSCLC is 65.5%; in the assay on 786-0 renal it was 7.17% (active); in the assay on COLO 205 colon it was 45.2%; in the assay with DU-145 prostate, 90.7%; in the assay with K-562 leukemia, 52.3%; in the assay with MALME-3M melanoma, -83.3% (active). The growth was -49.7% (active) in the assay on MDA-MB-231 breast; -5.13% (active) in the assay on RXF 393 renal; 26.4% with SF-268 CNS; -56.8% (active) in the assay on SF-295 CNS; -63.2% (active) in the assay with SF-539 CNS; 105% in the assay with UACC-257 melanoma. The growth with M14 melanoma was 73.1%.
Take `COc1cnc2c(c1)C(=O)c1c-2n(CCCN2CCNCC2)c(=O)c2cc(Cl)ccc12`: the growth with NCI-H23 lung is -63.2% (active); with NCI-H226 lung, 18.6%; in the assay with NCI-H322M lung, 54.3%; in the assay with HOP-62 NSCLC, -24.4% (active); with NCI-H460 lung it was -81.2% (active); with NCI-H522 lung it was 17.4%. In addition, the growth with A549/ATCC NSCLC is -30.9% (active); in the assay with 786-0 renal it was -81.1% (active); with COLO 205 colon, 22.7%; in the assay on DU-145 prostate it was -95.8% (active); with K-562 leukemia it was -75.8% (active); with MALME-3M melanoma it was -51.5% (active). Also, the growth is -73.1% (active) with MDA-MB-231 breast; -1.72% (active) in the assay with RXF 393 renal; -75.6% (active) in the assay on SF-268 CNS; 15.5% in the assay with SF-295 CNS; -93.8% (active) in the assay with SF-539 CNS; 22.4% in the assay with UACC-257 melanoma. Further, the growth with M14 melanoma was -79.5% (active).
